Source: PubChem BioAssay (National Center for Advancing Translational Sciences (NCATS))
FUS yeast rescue: suppressors of FUS proteinopathy in yeast | S. cerevisiae FUS-expressing, growth rescue, OD600, 24 h | AID 1347120 | actives 0.24% (n = 390,000) | Potency, µM (series often up to 76.6 µM), usual class: activators;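 also: potency is read from the fitted curve at half-maximal effect; plate controls were DMSO vehicle for no effect and reference control for full effect; nearly all actives have a fitted effect of over 55% in size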
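Quantitative HTS measuring growth restoration of FUS-toxic yeast. Galactose-induced cells (OD 0.005) were exposed 24hr at 30C to compounds at several concentrations, then absorbance at 600 nm was recorded.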
LDHA block: inhibitors of human lactate dehydrogenase A; purified LDHA, NADH/diaphorase-resazurin fluorescence; hits give low values; activity change, % (values are at about 110 or 230 µM); actives 0.15% (n = 480,000); P00338; AID 1347041; in the data active = activity change below about -30%; inconclusive = mostly about -25% to -30%;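 also: plate controls were DMSO wells for no effect and wells without enzyme for full effect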
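Enzyme activity of human lactate dehydrogenase 5 (2 nM; 0.06 mM NADH, 0.2 mM pyruvate, 5 min, RT) is measured via a resazurin/diaphorase fluorescence readout of residual NADH.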
mIDH1 inhibitor: blocks human mutant IDH1 R132H enzyme; O75874; IDH1-R132H enzyme, NADPH consumption, diaphorase/resazurin fluorescence; Potency, µM (titrated, usually from 76.6 µM), for the others: at the highest dose activity change, negative = inhibition, most hits filed as inhibitors; actives 0.093% (n = 390,000); also: potency is read from the fitted curve at half-maximal effect; % is scaled to controls: 0 for no effect and ±100 for the full control effect; nearly all actives have a fitted effect of over 65% in size
Target sequence (O75874 whole entry R132H, stated change not applied): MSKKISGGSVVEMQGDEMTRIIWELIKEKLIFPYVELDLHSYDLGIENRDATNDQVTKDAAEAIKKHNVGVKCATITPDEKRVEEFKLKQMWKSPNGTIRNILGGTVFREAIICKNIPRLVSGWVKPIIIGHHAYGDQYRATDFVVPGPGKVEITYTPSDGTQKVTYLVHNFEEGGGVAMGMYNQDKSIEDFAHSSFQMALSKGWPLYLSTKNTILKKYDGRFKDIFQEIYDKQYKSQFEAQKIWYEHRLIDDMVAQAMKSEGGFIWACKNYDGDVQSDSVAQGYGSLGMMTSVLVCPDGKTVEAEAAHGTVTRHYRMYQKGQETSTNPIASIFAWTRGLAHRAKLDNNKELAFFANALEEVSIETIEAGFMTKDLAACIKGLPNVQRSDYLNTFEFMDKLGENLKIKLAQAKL
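IDH1-R132H (0.5 ug/mL) preincubated 30 min with compound, then NADPH (0.016 mM) and alpha-KG (2 mM) added; 80 min at RT, pH 7.5. Remaining NADPH coupled via diaphorase/resazurin to fluorescence (540/590 nm); concentration-response curves normalized to no-enzyme control.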
TDP-43 yeast inh: rescues yeast growth from TDP-43 toxicity. TDP-43 expressing yeast growth rescue, BacTiter-Glo, 24 h. Potency, µM (doses to about 46.1 µM), inactives show at the top dose growth rescue (activation), hits mostly activators. AID 652104. actives 1.8% (n = 410,000); also: potency is read from the fitted curve at half-maximal effect; % of control where 0% means no effect; nearly all actives have a fitted effect of over 50% in size
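Readout is BacTiter-Glo luminescence of cell growth, so inhibitors register as activators. TDP-43-expressing yeast at OD600=0.02 in galactose medium, after raffinose pregrowth to mid-log, were incubated with compound for 24 hr at 30 deg C.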
Abeta yeast res: A-beta toxicity reversal in yeast; yeast expressing A-beta42, growth rescue, OD600, 48 h; response scale: 0% DMSO, 100% iron-clioquinol control; Potency, µM (highest dose often 46.1 µM), hits mostly activators; actives 0.063% (n = 410,000); AID 1347071; also: potency is read from the fitted curve at half-maximal effect; nearly all actives have a fitted effect of over 55% in size
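Yeast A-beta toxicity model in growth medium with pinned compounds, 48 h at 30 C; growth read as absorbance at 600 nm. Normalized to FeCl3/clioquinol equimolar mix (positive) and DMSO (negative).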
aSyn yeast inh: inhibitors of alpha-synuclein toxicity in yeast; Yeast expressing alpha-synuclein, growth rescue, BacTiter-Glo, 24 h; Potency, µM (top dose mostly 46.1 µM), for inactives: at the highest dose growth rescue (activation), actives largely listed as activators; actives 0.14% (n = 370,000); also: potency is read from the fitted curve at half-maximal effect; % of control where 0% means no effect; nearly all actives have a fitted effect of over 65% in size
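Screening used galactose-induced yeast with toxic alpha-synuclein levels, exposed to compound for 24 hr at 30 deg C. Cell growth, read with BacTiter-Glo luminescence, gave the measured signal.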
Numbers without * were called inactive; i = inactive; ? = inconclusive; nt = no result shown; [ ] = another dose, or the depositor's remark. Only some compounds are listed: those with a hit (about 2% of all), similar ones and a draw of the others. Unless noted, calls follow the shape of the dose curve; as a rule, active = well fitted curve in the direction sought with a large enough effect; inconclusive = small, poorly fitted or top-dose-only effect, or another doubt; inactive = no such curve, though single readings can be large; an effect the other way counts as inactive or inconclusive.

SMILES	FUS yeast rescue	LDHA block	mIDH1 inhibitor	TDP-43 yeast inh	Abeta yeast res	aSyn yeast inh
CC(C)Oc1ccc(/C=C/C(=O)NCC2COc3ccccc3O2)cc1 (configuration not stated)	i	3.4	3.0%	17.8µM*	?	2.4%
O=C(c1cc(=O)c2ccccc2o1)N1CCC(CCN2CCCCC2)CC1	nt	2.9	nt	nt	nt	nt
N#Cc1cc(-c2ccccc2)[nH]c1-c1nccc2ccccc12	i	-2.7	9.0%	11.2µM*	i	6.3%
Cc1csc2ncc(C(=O)NCc3ccc4c(c3)OCO4)c(=O)n12	i	-0.4	-1.4%	10µM*	i	0.2%
COCCNc1nc2cc(-c3cccc(C(F)(F)F)c3)sc2c(=O)n1C	i	-3.7	nt	29.8%	i	-8.4%
O=S(=O)(c1ccc(N=C2NN=C(c3cc(F)ccc3F)CS2)cc1)N1CCOCC1	?	-0.4	26.1µM*	-12.8%	i	-13.7%
COC(=O)[C@]12C[C@H](CC(=O)NCc3ccc(C)o3)C(=O)N(Cc3ccccc3)C1=C[C@H](COCc1ccccc1)O[C@@H]2C	35.5µM*	nt	nt	nt	nt	nt
CC(=O)Nc1ccc(S(=O)(=O)Nc2ccc(Cc3ccncc3)cc2)cc1	i	-16.0	1.7%	-25.7%	i	-1.4%
Cc1ccc(S(=O)(=O)c2c(C)c(C)n(Cc3ccco3)c2N)cc1	nt	4.7	nt	nt	nt	nt
O=C(COc1ccc(Br)cc1)N1CCN(c2ccc([N+](=O)[O-])c(N3CCCCC3)c2)CC1	i	-7.9	1.0%	8.91µM*	i	11.4%
CCN(CC)C(=O)COc1ccc2c(C)cc(=O)oc2c1	nt	-2.0	nt	nt	nt	nt
Cc1ccc(N/N=C/C(Br)=C/c2ccccc2)cc1Cl	nt	2.2	nt	nt	nt	nt
N#C/C(=C/c1cccc(O)c1)c1ccc(C(F)(F)F)cn1	nt	-4.6	nt	nt	nt	nt
N#C/C(=C\c1ccnc2ccccc12)c1nc2ccccc2s1	nt	-2.5	nt	nt	nt	nt
CN(Cc1nc2ccccc2n1C(F)F)S(=O)(=O)c1cc(Cl)ccc1Cl	nt	10.6	nt	nt	nt	nt
CC(C)(O)CCc1c(-c2ccc(O)cc2O)oc2c3c(cc(O)c2c1=O)OC(C)(C)C=C3	?	4.9	?	12.6µM*	i	-1.6%
CCOC(=O)C1CCN(S(=O)(=O)c2cc(-c3cc(C)no3)ccc2C)CC1	i	0.1	8.6%	25.8%	i	nt
CC1CCc2onc(C(=O)NCc3ccco3)c2C1 (configuration not stated)	i	-3.4	-1.9%	25.1µM*	i	0.4%
CN1CCN(c2oc(-c3cccc(Cl)c3)nc2C#N)CC1	nt	5.2	nt	nt	nt	nt
Cc1cccc(Cn2cc(C(=O)Nc3cc(F)ccc3F)ccc2=O)c1	?	2.6	-7.2%	22.4µM*	?	?
Cc1ccccc1NCc1ccc([N+](=O)[O-])s1	i	-5.3	-4.6%	11.2µM*	i	12.3%
O=C(Nc1ccccc1Cl)c1ccc(-c2ccccn2)s1	i	-3.9	1.3%	11.2µM*	i	-0.8%
CNC(=O)NC(=O)Cn1c(=O)c2c(ncn2CCC(C)C)n(Cc2ccccc2)c1=O	nt	-19.5	nt	nt	nt	nt
COc1ccc(NC(=O)c2cc([N+](=O)[O-])ccc2O)cc1	i	-38.1*	22.1%	-92.8%	i	-79.4%
Clc1ncnc2scc(C3COc4ccccc4O3)c12 (configuration not stated)	i	4.9	1.3%	17.8µM*	i	4.7%
SMILES	FUS yeast rescue	LDHA block	mIDH1 inhibitor	TDP-43 yeast inh	Abeta yeast res	aSyn yeast inh
COc1cccc(/C=C/c2nc(C#N)c(N3CCCCC3)o2)c1	i	7.4	-11.5%	15.8µM*	i	nt
COc1ccccc1NC(=O)c1cc(-c2ccco2)nc2ccccc12	nt	-17.2	nt	nt	nt	nt
O=C(CC(=O)Nc1ccccn1)Nc1ccccn1	i	-3.7	1.3%	6.5%	i	0.1%
N#Cc1c(N)[nH]c2ccc(Sc3ccccc3)cc12	nt	2.5	6.3%	22.4µM*	i	-29.5%
O=C(N/N=C/c1cc(Br)cc(Cl)c1O)c1ccc2c(c1)OCO2	i	-31.9*	3.0%	6.31µM*	i	5.62µM*
CCC(=O)Nc1cc(C(=O)OC(C(=O)c2ccc(C)c(C)c2)c2ccccc2)ccc1C (configuration not stated)	10µM*	0.8	-0.4%	-0.1%	i	-0.5%
C=C1CCC2C(C)(C)[C@H](O)CC[C@@]2(C)[C@@H]1COc1cc(=O)oc2ccccc12 (some centres not stated)	35.5µM*	4.7	7.7%	3.3%	i	-25.3%
CN(CC(=O)NC(=O)NCc1ccccc1)CC(=O)Nc1ccc(Cl)cc1	nt	6.9	nt	nt	nt	nt
CCOCc1cc(C(=O)O)ccc1OC	nt	4.4	nt	nt	nt	nt
Oc1c(Cl)cc(Cl)cc1C=Nc1cccc2ccccc12	nt	8.3	nt	nt	nt	nt
Cc1ccccc1CC(=O)NC1CCCc2ccccc21 (configuration not stated)	i	-5.8	22.7%	18.3%	i	7.4%
O=c1[nH]c2ccc(-c3csc(NC4CCCC4)n3)cc2o1	nt	5.2	nt	nt	nt	nt
CC(C)(C)C1CCC(C(=O)OCC(=O)c2ccc[nH]2)CC1 (configuration not stated)	i	1.7	1.7%	17.8µM*	i	3.9%
Cc1nnc(SCC(=O)Nc2ccc(S(N)(=O)=O)cc2)n(N)c1=O	i	-39.2*	-0.4%	-12.7%	i	4.2%
C=CCn1c(SCC(=O)Nc2cc3oc4ccccc4c3cc2OC)nnc1-c1cnccn1	i	-3.5	6.1%	17.4%	i	1.8%
NC(=Nc1nc(-c2ccccn2)cc2ccccc12)c1ccccn1	nt	-10.2	4.1%	3.16µM*	?	?
CC(=O)Nn1cnc2c(c1=O)C1(CCCC1)Cc1ccccc1-2	i	-0.6	4.7%	2.1%	i	-1.1%
O=C1CCCCC1Sc1nc2cc(Cl)ccc2s1 (configuration not stated)	nt	5.6	nt	nt	nt	nt
CCN(CC)C(CNS(=O)(=O)c1ccc(C#N)cc1)c1ccsc1 (configuration not stated)	nt	3.0	nt	nt	nt	nt
Cc1cccc(C)c1OCc1cc(=O)n2c3c(sc2n1)CCCC3	i	-0.1	5.8%	35.5µM*	i	nt
